Sampled rows, rich in hits. Any-hit rate of the full collection: about 4%.
ADAM10 inh: human ADAM10 inhibitors, primary screen, biochemical, QFRET, HTS. Disintegrin and metalloproteinase domain-containing protein 10 (Homo sapiens), O14672. recombinant ADAM10, EDANS/DABCYL FRET peptide cleavage, 3 h. inhibition, % at 7 µM. 370,000 tested, 0.62% active. AID 720582, 2013;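 active = inhibition above a per-campaign cutoff equal to the mean of compounds falling between control-based bounds plus 3 SD, cut at about 20% in these data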;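 note: 0% = DMSO wells while the 100% control is not disclosed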
FAS-TE inh: FAS thioesterase domain inhibitors, primary screen, biochemical, fluorescence intensity, uHTS | Fatty acid synthase (Homo sapiens), P49327 | 360,000 tested, 0.67% active | inhibition, % at 15 µM | AID 602261, 2012 | recombinant FAS-TE, OMFH fluorogenic substrate, fluorescence endpoint;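 active = compounds whose normalised, plate-corrected inhibition of enzyme fluorescence in the single-dose primary screen is 50% or more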;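 note: 0% = DMSO with enzyme and 100% = substrate without enzyme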
aDG glyco up: activators of alpha-DG glycosylation, primary screen, uHTS, Pro5-aDG cells, AlphaScreen. alpha-DG glycosylation AlphaScreen (IIH6); 0% Pro5, 100% B10-LARGE cell signal. activation, % at 10 µM. 360,000 tested, 0.22% active;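 active = activation of at least 8% versus controls, or a plate z-score of at least 8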;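 note: Pro5 are CHO cells carrying HIG-tagged alpha-DG that lacks glycosylation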
NR3A LBD binder: binders of NR3A ligand-binding domain, primary screen, biophysical, differential scanning fluorimetry, uHTS; Glutamate receptor ionotropic, NMDA 3A (GRIN3A) ligand-binding domain; NR3A LBD differential scanning fluorimetry, Tm shift; 0% = protein alone, 100% = glycine-bound protein; Tm shift relative to glycine control, % at 25 µM; 340,000 tested, 2.5% active;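 active = melting temperature shift of at least 10% of the positive control shift, at one fixed dose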
ADAM17 inh: ADAM17 inhibitors, primary screen, biochemical, QFRET; Disintegrin and metalloproteinase domain-containing protein 17 (Homo sapiens), P78536; recombinant ADAM17, EDANS/DABCYL FRET peptide cleavage; inhibition, % at 6.95 µM; 370,000 tested, 0.83% active; AID 720648, 2013;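 active = inhibition above the mean of compounds lying between control limits plus 3 SD, set per campaign, cut at about 8.5% in these data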;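 note: 0% = DMSO-only wells as the low control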
Target sequence (P78536 215-824 limits assumed): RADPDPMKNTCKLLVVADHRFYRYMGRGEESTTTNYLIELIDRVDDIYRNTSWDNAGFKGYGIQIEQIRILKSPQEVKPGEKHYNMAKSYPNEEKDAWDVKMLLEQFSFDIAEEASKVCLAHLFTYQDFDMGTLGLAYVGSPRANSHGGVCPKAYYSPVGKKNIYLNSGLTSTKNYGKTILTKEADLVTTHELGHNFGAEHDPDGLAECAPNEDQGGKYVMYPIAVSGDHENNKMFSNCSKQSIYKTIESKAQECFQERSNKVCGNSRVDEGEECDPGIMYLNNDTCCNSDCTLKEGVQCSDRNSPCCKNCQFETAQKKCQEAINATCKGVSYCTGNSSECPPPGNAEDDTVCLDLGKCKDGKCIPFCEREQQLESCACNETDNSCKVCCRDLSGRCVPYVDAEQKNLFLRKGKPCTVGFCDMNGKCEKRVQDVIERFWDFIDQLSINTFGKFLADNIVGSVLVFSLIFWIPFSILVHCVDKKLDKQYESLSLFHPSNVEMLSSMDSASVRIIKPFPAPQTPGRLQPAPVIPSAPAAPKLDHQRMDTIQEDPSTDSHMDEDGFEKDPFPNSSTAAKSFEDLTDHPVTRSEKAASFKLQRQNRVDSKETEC
ADAM10 confirm: human ADAM10 inhibitors, confirmation, biochemical, QFRET, triplicate; shares compounds with ADAM10 inh; ADAM10 QFRET peptide cleavage, EDANS fluorescence; inhibition, % at 6.95 µM; 2,100 tested, 1% active;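 active = inhibition above about 20% chosen separately for each screening run, limit read from the data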;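 note: 0% = DMSO wells and 100% = marimastat wells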
ADAM17 ctr: ADAM17 inhibitors, counter-screen for ADAM10 exosite inhibitor project, biochemical, QFRET, high throughput. shares compounds with ADAM10 inh. ADAM17 QFRET peptide cleavage, EDANS fluorescence. inhibition, % at 6.95 µM. 2,100 tested, 0.5% active. AID 743214, 2013;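 active = mean triplicate inhibition above the solvent-only control wells' mean plus 3 SD, cut at about 12% in these data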;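 note: 0% = DMSO wells and 100% = marimastat wells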
ADAM10 ctr: ADAM10 inhibitors, counter-screen for ADAM17 exosite inhibitor project, biochemical, FRET, human ADAM10 | inhibition, % at 6.95 µM | recombinant ADAM10, EDANS/DABCYL FRET peptide cleavage, 3 h | shares compounds with ADAM17 inh | 2,900 tested, 47% active;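 active = mean inhibition over the triplicate runs exceeds the activity threshold set in the earlier primary screen, cut at about 20% in these data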;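 note: 0% = DMSO wells and 100% = marimastat wells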
ADAM17 confirm: ADAM17 inhibitors, hit retest, confirmation, biochemical, QFRET peptide cleavage; shares compounds with ADAM17 inh; recombinant ADAM17, EDANS/DABCYL QFRET peptide cleavage; inhibition, % at 6.95 µM; 2,900 tested, 65% active; AID 743257, 2014;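 active = mean inhibition across replicates above the hit cutoff set in the primary screen, cut at about 8.5% in these data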;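 note: 0% = DMSO wells and 100% = marimastat wells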
* hit, by the source's call; / = no result shown.

SMILES	ADAM10 inh	FAS-TE inh	aDG glyco up	NR3A LBD binder	ADAM17 inh	ADAM10 confirm	ADAM17 ctr	ADAM10 ctr	ADAM17 confirm
Cc1nn(Cc2c(F)c(F)c(F)c(F)c2F)c(C)c1NC(=O)c1ccc(COc2ccc(Cl)cc2Cl)o1	25*	39	0	1	11*	5	2	45*	19*
Cc1ccc2nc(N/N=C/c3ccccc3C#N)nc(-c3ccccc3)c2c1	/	7	0	-1	/	/	/	/	/
O=C(NNc1ccccc1Br)C(O)(c1cccc(C(F)(F)F)c1)c1cccc(C(F)(F)F)c1	49*	26	2	32*	25*	11	4	52*	23*
COc1ccc(C(=O)N2CC(c3ccccc3)CC2=O)cc1 (stereo not given)	2	-3	0	2	-3	/	/	/	/
Cc1cccc(C)c1-n1nnnc1C(c1cccs1)N1CCN(C/C=C/c2ccccc2)CC1 (stereo not given)	2	29	-1	/	0	/	/	/	/
CN(CC(=O)Nc1ccc(Cl)c(C(F)(F)F)c1)C(=O)/C=C/c1ccco1	12	24	0	-4	0	/	/	/	/
CC(=O)Nc1ccc(C2=NN(c3ccccc3)C(c3ccccc3)C2)cc1 (stereo not given)	-262	24	1	-8	-126	/	/	/	/
CCCc1nc2ccccc2c(C(=O)OCC(=O)Nc2ccc(S(=O)(=O)N3CCOCC3)cc2)c1CC	40*	28	0	18*	18*	10	4	30*	18*
Cc1cc(F)ccc1C(O)c1ncc(-c2ccc(Oc3ccccc3)cc2)[nH]1 (stereo not given)	30*	16	0	/	12*	6	2	20*	14*
CC(=O)[C@@H]1[C@@H]2C(=O)N(c3ccc(F)c(Cl)c3)C(=O)[C@@H]2C2c3ccccc3C=CN21 (stereo not given in full)	-11	/	/	/	-3	/	/	/	/
COc1cc(NC(=O)c2ccno2)cc(C(=O)Nc2cccc(C(F)(F)F)c2)c1	28*	30	0	8	12*	0	0	25*	13*
COc1ccc(NC(C)C(=O)Nc2ccc(C(C)(C)C)cc2)cc1Cl (stereo not given)	27*	-20	0	-2	7	7	1	/	/
COc1ccc(Cn2nnnc2C(C(C)C)N(Cc2ccco2)Cc2cccs2)cc1 (stereo not given)	20*	24	0	0	13*	2	1	20*	13*
CC(=O)Nc1nc(-c2ccc(-c3ccccc3)cc2)cs1	-16	-2	0	/	-2	/	/	/	/
CCc1ccc(NC(=O)CO/N=C(\C)c2cc3ccccc3o2)cc1	24*	22	0	-8	13*	6	2	18	13*
Cc1n[nH]c(=O)c2ccccc12	-1	-8	0	-4	-1	/	/	/	/
O=S(=O)(Nc1ccc(C(O)(C(F)(F)F)C(F)(F)F)cc1)c1cccc2cccnc12	27*	13	0	/	10*	-2	0	20*	14*
COC(=O)c1cc(S(=O)(=O)N2CCN(c3ccc(F)cc3)CC2)c[nH]1	-7	1	0	2	-5	/	/	/	/
Cc1ccccc1OCC(=O)N/N=C/c1ccccn1	0	-6	1	1	1	/	/	/	/
O=C(/C=C/c1ccc([N+](=O)[O-])cc1)c1ccccc(=O)c1O	25*	8	0	0	12*	13	4	32*	33*
O=C(NCCCc1ccccc1)O[C@@H]1CC[C@@]23CCCN2C(=O)CCC[C@H]3C1	5	/	/	/	1	/	/	/	/
C/C(=N\NC(=O)c1nnn(-c2nonc2N)c1-c1ccc2c(c1)OCO2)c1cccs1	-3	-4	0	-13	-3	/	/	/	/
CCn1c(=O)c(=O)n(CC)c2cc(S(=O)(=O)Nc3ccc(C)cc3)ccc21	6	3	0	0	-1	/	/	/	/
CCOC(=O)c1c(NC(=O)CSc2nnnn2C)sc(C)c1-c1ccc(C)cc1	26*	31	0	1	6	9	3	/	/
COc1ccc(NC(=O)COC(=O)CCCOc2ccc(Cl)cc2Cl)cc1	24*	24	0	27*	10*	7	2	19	8
SMILES	ADAM10 inh	FAS-TE inh	aDG glyco up	NR3A LBD binder	ADAM17 inh	ADAM10 confirm	ADAM17 ctr	ADAM10 ctr	ADAM17 confirm
COC(=O)c1c(NC(NC(=O)C(C)C)C(Cl)(Cl)Cl)sc2c1CCCC2 (stereo not given)	22*	-14	0	-5	10*	10	5	26*	16*
CC(C)C[C@H](N)c1cn([C@@H](CCCCN)C(=O)N2CCNCC2)nn1	12	-8	0	4	-3	/	/	/	/
Cc1oc2c(cc(NS(=O)(=O)c3cccs3)c3ccccc32)c1C(=O)OC(C)C	24*	19	0	4	9.7*	6	3	38*	14*
CC(C)C[C@H](NC(=O)c1nc[nH]c1C(=O)NCC(=O)OCc1ccccc1)C(=O)OCc1ccccc1	45*	24	0	-14	24*	6	2	36*	21*
Cc1sc2ncnc(N3CCC(C(=O)N(C)CC(=O)Nc4ccc(Cl)c(C(F)(F)F)c4)CC3)c2c1C	23*	13	3	/	12*	8	2	48*	25*
CC/C(=N\Nc1ccnc2cc(Cl)ccc12)c1ccc(O)cc1	-12	4	1	7	-12	/	/	/	/

Assay outcomes deposited in PubChem by several laboratories.
